The panel holds about 83,000 compounds, 20% with a hit somewhere; the sample as a whole holds those more often.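 Values shown are percent growth following 48 h exposure of cells in 96-well plates to a single concentration of compound; below 10 was considered active.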 Values without a mark were called inactive. The source made the active and inactive calls.
Legend:
Assay in all cases: NCI-60 one-dose screen, 48 h (100 = growth as untreated, 0 = no growth, -100 = all killed)
SK-MEL-2 melanoma = conditions: 10 µM unless noted
EKVX NSCLC = conditions: 10 µM unless noted
SN12C renal = conditions: 10 µM unless noted
UO-31 renal = conditions: 10 µM unless noted
TK-10 renal = conditions: 10 µM unless noted
ACHN renal = conditions: 10 µM unless noted
CAKI-1 renal = conditions: 10 µM unless noted
A498 renal = conditions: 10 µM unless noted
CCRF-CEM leukemia = conditions: 10 µM unless noted
MOLT-4 leukemia = conditions: 10 µM unless noted
SR leukemia = conditions: 10 µM unless noted
RPMI-8226 leukemia = conditions: 10 µM
OVCAR-8 ovarian = conditions: 10 µM unless noted
OVCAR-5 ovarian = conditions: 10 µM unless noted
IGROV1 ovarian = conditions: 10 µM unless noted
OVCAR-3 ovarian = conditions: 10 µM unless noted
HS 578T breast = conditions: 10 µM unless noted
NCI/ADR-RES ovarian = conditions: 10 µM unless noted
OVCAR-4 ovarian = conditions: 10 µM unless noted
SK-OV-3 ovarian = conditions: 10 µM

Row | Compound | growth (SK-MEL-2 melanoma) [%] | growth (EKVX NSCLC) [%] | growth (SN12C renal) [%] | growth (UO-31 renal) | growth (TK-10 renal) | growth (ACHN renal) | growth (CAKI-1 renal) | growth (A498 renal) | growth (CCRF-CEM leukemia) | growth (MOLT-4 leukemia) | growth (SR leukemia) | growth (RPMI-8226 leukemia) [%] | growth (OVCAR-8 ovarian) [%] | growth (OVCAR-5 ovarian) | growth (IGROV1 ovarian) | growth (OVCAR-3 ovarian) | growth (HS 578T breast) | growth (NCI/ADR-RES ovarian) | growth (OVCAR-4 ovarian) [%] | growth (SK-OV-3 ovarian) [%]
1 | O=C(c1ccc2ncc(-c3nc(NC4CC4)ncc3F)n2c1)N1CCOCC1 | 27.7 | 49.2 | 30.1 | -33.4% (active) | 41.9% | 0.254% (active) | 3.25% (active) | -30.3% (active) | 19.5% | 16% | 3.87% (active) | 25.7 | 18.5 | 9.93% (active) | 8.94% (active) | -22.2% (active) | 4.89% (active) | 48.2% | – | –
2 | COc1ccc(S(=O)(=O)c2ccc(C(N)=O)cc2)cc1NC(=O)c1[nH]c(C)c2c1CCCCC2=O | 74.1 | 75 | 76.7 | 78.5% | 81.1% | 101% | 93.4% | 11.1% | 56.6% | – | 50% | 46.9 | 74.5 | 68.7% | 64.9% | 48% | -2.07% (active) | 105% | 51.1 | –
3 | CC1=C(C/C=C(\C)CCC[C@H](C)CCC[C@H](C)CCCC(C)C)C(=O)c2ccccc2C1=O | 114 | 114 | 99.7 | 71.7% | 95.6% | 104% | 103% | 101% | 102% | 101% | 94.9% | 106 | 100 | 105% | 111% | 119% | 105% | 111% | – | 103
4 | FC(F)(F)Oc1ccc2c(c1)C[C@H]1C[C@@H](c3ccoc3)N2O1 | 118 | 93.9 | 110 | 100% | 97.4% | 94% | 82.6% | 93.2% | 102% | 96.4% | 98.3% | 92.3 | 101 | 91.5% | 108% | 112% | – | 98.3% | – | 106
5 | O=[N+]([O-])c1ccc(C=C2C(Cl)=C(Cl)C(Cl)=C2Cl)cc1 | 102 | 91.6 | 52.3 | -19.8% (active) | 28.3% | 45.5% | 53% | 104% | 15.7% | 5.43% (active) | -1.36% (active) | 11.4 | 22.4 | 112% | – | -17% (active) | -13.4% (active) | – | 54.5 | 115
6 | COc1ccc(-c2nc3sc(C)cn3c2/C=C/C(=O)c2cc(OC)c(OC)c(OC)c2)cc1 | 63 | 34 | 59.5 | 31.6% | 96.9% | 54.4% | 76.7% | 52.5% | 37.4% | 12.2% | 48.5% | – | 35.7 | 113% | 67.1% | 41.7% | 37.3% | 21.8% | 47.8 | 66.4
7 | NC(=O)c1nc2c([nH]c1=O)CCCC2 | 106 | 114 | 107 | 83.5% | 102% | 106% | 93% | 99.4% | 94.4% | 97.3% | 100% | 96.5 | 106 | 117% | 115% | 108% | 109% | 105% | 109 | 94.7
8 | O=C1C(Cl)=C(NCCCN2CCOCC2)C(=O)c2ccccc21 | 104 | 112 | 82.8 | 61% | 131% | 108% | 102% | 110% | 90.9% | 88.4% | 39.2% | – | 96.1 | 111% | 56.4% | 96.4% | 99.7% | 99.1% | – | 102
9 | O=C1c2cc(S(=O)(=O)O)ccc2C(=O)c2c1cccc2[N+](=O)[O-] | 108 | 120 | 103 | 85.3% | 116% | 111% | 102% | 103% | 97.8% | 100% | 98.2% | – | 95.6 | 110% | 120% | 114% | 106% | 111% | 115 | 106
10 | O=C(c1ccccc1)C(Br)C(Br)c1cccc([N+](=O)[O-])c1 (stereo not given) | 69.8 | 101 | 67.1 | -74.8% (active) | -25.4% (active) | -87.9% (active) | -25.5% (active) | 48.2% | -15.7% (active) | 3.67% (active) | -33.3% (active) | – | 18.6 | 73.9% | -29.7% (active) | -23.4% (active) | 91.9% | 51.4% | 29.3 | –
11 | O=C(Nc1ccccc1)Oc1cccc2cccnc12 | 93.9 | 82.2 | 94.9 | 68.1% | 104% | 84.7% | 93.9% | 119% | 7.23% (active) | 55.3% | 48.2% | 76.2 | 74.4 | 92.9% | 20.4% | -19.4% (active) | 116% | 78.5% | – | 112
12 | CC(C)NCC(O)COc1ccc(CCOCC2CC2)cc1 (stereo not given) | 109 | 98.4 | 96.9 | 76.9% | 111% | 109% | 99.3% | 90.7% | 93.8% | 88.3% | – | 99.1 | 93 | 107% | 113% | 112% | 109% | – | – | 113
13 | Cc1cc(NS(=O)(=O)c2ccc(NC(=O)COc3ccc(-c4cc5ccccc5[nH]4)cc3)cc2)no1 | 27.3 | 54.4 | 39.2 | 26.4% | 52.6% | 21.7% | 57.5% | 42.9% | – | -2.31% (active) | -5.32% (active) | 24.9 | 32.3 | 52.3% | 35.3% | -0.541% (active) | 16.6% | 9.15% (active) | – | 13.7
14 | CCOC(=O)c1c(-c2cc(OC)c(OC)c(OC)c2)csc1N | 101 | 110 | 105 | 75.9% | 93.3% | 99.2% | 68.1% | 101% | 83.7% | – | 27.2% | 90.3 | 106 | 101% | 84.3% | 96.4% | 104% | 83.8% | – | 90.9
15 | NC1=NC(c2ccccc2OS(=O)(=O)c2ccc(Br)cc2)n2c(nc3ccccc32)N1 (stereo not given) | 101 | 99.1 | 87.7 | 73.5% | 99% | 94.5% | 104% | 101% | – | 79.3% | – | 69.8 | 88.3 | 99% | 81.8% | 94.6% | 101% | – | 110 | 105
16 | Cn1c(=O)c2c(-c3ccccc3F)n(-c3ccc4c(c3)OCO4)cc2n(C)c1=O | 133 | 87.6 | 90.4 | 82.4% | 115% | 100% | 89.6% | 69.5% | – | 72.9% | 68.1% | 52.9 | 99.1 | 98.6% | 101% | 114% | 88.2% | 95.8% | 104 | 110
17 | CC1CCCCN1S(=O)(=O)c1ccc(CN=C=S)cc1 (stereo not given) | 94.5 | 99.2 | 66.1 | 54% | 64.4% | 4.78% (active) | 51.2% | 79% | 39.2% | – | 5.92% (active) | – | 78.7 | 93% | 60.9% | -55.6% (active) | 59.4% | 102% | 100 | –

Reference: PubChem BioAssay (NCI)
